# Several values for one entry are separate records, joined by “and”; a condition that tells them apart may be missing. Equal entries are not always repeated. Structures can show the parent of a compound that is named as a salt. In all, about 5,800 compounds went through this assay and about 620 (11%) showed activity.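 The calls were made as follows: active = score above a cut-off or among the top three wells of a plate; in these data no inactive exceeds 0.85.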 The sample as a whole holds a higher share of actives than the screen did.
# Tested on: primary human hepatic stellate cells (donor 1)
# Test: scaled lipid accumulation score (0 = DMSO-like, 1 = nortriptyline-like); higher = stronger HSC inactivation (lipid re-accumulation), active = hit call of the paper
# Settings: 48 h
# [1] = library stock concentration: 10 mM
# [2] = library stock concentration: 80 uM
# [3] = library stock concentration: 400 uM
# [4] = library stock concentration: 2 mM
# [5] = library stock concentration: 3.33 mM
# [6] = library stock concentration: 1 mM
# [7] = library stock concentration: 2.6 mM
smiles,measurement,setting,value
O=C1c2c(O)cc(O)cc2O[C@H](c2ccc(O)c(O)c2)[C@H]1O,scaled lipid accumulation score,[1],≤ 0 (inactive)
OCc1ccccc1O [Salicyl alcohol],scaled lipid accumulation score,[1],≤ 0 (inactive)
same,scaled lipid accumulation score,library stock concentration: 16.1 mM,≤ 0 (inactive)
COc1ccc(S(=O)(=O)N(C(C)=O)c2ccccc2/C=C/c2cc[n+]([O-])cc2)cc1,scaled lipid accumulation score,[2],≤ -0.016 (inactive)
same,scaled lipid accumulation score,[3],≤ -0.016 (inactive)
same,scaled lipid accumulation score,[4],≤ -0.016 (inactive)
same,scaled lipid accumulation score,[5],≤ 0 (inactive)
same,scaled lipid accumulation score,[1],≤ 0 (inactive) and 0.15 (inactive)
COc1ccc(S(=O)(=O)N(CCO)c2ccccc2CN(C)C/C=C/c2ccc(Cl)cc2)cc1 [KN-93 Phosphate],scaled lipid accumulation score,[5],0.441 (inactive)
COc1ccc(S(=O)(=O)N(CCO)c2ccccc2CN(C)CC=Cc2ccc(Cl)cc2)cc1.O=P(=O)OO.[H] [KN-93 Phosphate],scaled lipid accumulation score,[1],1.07 (active)
CCCCCCCC/C=C\CCCCCCCC(=O)N[C@@H](CO)C(=O)O [N-Oleoyl-L-Serine],scaled lipid accumulation score,[6],≤ 0 (inactive)
CCCC1([C@H](O)C/C=C/[C@H]2[C@H](O)CC(=O)[C@@H]2CCCCCCC(=O)OC)CCC1 [Butaprost],scaled lipid accumulation score,[6],≤ 0 (inactive)
CC/C=C\C/C=C\C/C=C\C/C=C\C/C=C\CCCCCC(=O)O [Docosapentaenoic Acid],scaled lipid accumulation score,[6],≤ 0 (inactive)
CC/C=C\C/C=C\C/C=C\C/C=C\C/C=C\CCCCCC(=O)O [Docosapentaenoic acid],scaled lipid accumulation score,[6],≤ -0.021 (inactive)
COc1cc2nccc(Oc3ccc(NC(=O)Nc4cc(C)on4)c(Cl)c3)c2cc1OC [VEGFR Tyrosine Kinase Inhibitor IV],scaled lipid accumulation score,[5],≤ 0 (inactive)
COc1cc(Oc2ccnc3cc(OC)c(OC)cc23)ccc1NC(=O)NC(C)c1nccs1 (configuration not stated),scaled lipid accumulation score,[2],≤ -0.016 (inactive)
same,scaled lipid accumulation score,[3],≤ -0.016 (inactive) and ≤ -0.005 (inactive)
same,scaled lipid accumulation score,[4],≤ -0.016 (inactive) and ≤ -0.005 (inactive)
same,scaled lipid accumulation score,[1],0.713 (inactive) and 0.552 (inactive)
COc1cc2nccc(Oc3ccc(NC(=O)Nc4ccc(F)cc4F)c(F)c3)c2cc1OC [listing 1 of 3 here],scaled lipid accumulation score,[5],0.473 (inactive)
COc1cc2nccc(Oc3ccc(NC(=O)Nc4ccc(F)cc4F)c(F)c3)c2cc1OC [listing 2 of 3 here],scaled lipid accumulation score,[1],1.05 (active)
"COc1cc2nccc(Oc3ccc(NC(=O)Nc4cc(C)on4)c(Cl)c3)c2cc1OC [AV951 (KRN951, Tivozanib) (0.4 mM)]",scaled lipid accumulation score,[3],≤ -0.005 (inactive)
"COc1cc2nccc(Oc3ccc(NC(=O)Nc4cc(C)on4)c(Cl)c3)c2cc1OC [AV951 (KRN951, Tivozanib) (2 mM)]",scaled lipid accumulation score,[4],≤ -0.005 (inactive)
"COc1cc2nccc(Oc3ccc(NC(=O)Nc4cc(C)on4)c(Cl)c3)c2cc1OC [AV951 (KRN951, Tivozanib) (10 mM)]",scaled lipid accumulation score,[1],0.775 (inactive)
COc1cc2nccc(Oc3ccc(NC(=O)NC4CC4)c(Cl)c3)c2cc1C(N)=O [Lenvatinib (E7080)],scaled lipid accumulation score,[5],0.055 (inactive)
same,scaled lipid accumulation score,[1],≤ 0 (inactive)
COc1cc2nccc(Oc3ccc(NC(=O)Nc4cc(C)on4)c(Cl)c3)c2cc1OC [Tivozanib (AV-951)],scaled lipid accumulation score,[5],0.068 (inactive)
same,scaled lipid accumulation score,[1],0.098 (inactive)
COc1cc2nccc(Oc3ccc(NC(=O)NC4CC4)c(Cl)c3)c2cc1C(N)=O,scaled lipid accumulation score,[3],0.067 (inactive)
same,scaled lipid accumulation score,[4],≤ -0.005 (inactive)
same,scaled lipid accumulation score,[1],≤ -0.005 (inactive)
COc1cc2nccc(Oc3ccc(NC(=O)Nc4cc(C)on4)c(Cl)c3)c2cc1OC,scaled lipid accumulation score,[2],0.016 (inactive)
same,scaled lipid accumulation score,[3],≤ 0 (inactive)
same,scaled lipid accumulation score,[4],0.009 (inactive)
same,scaled lipid accumulation score,[1],0.246 (inactive)
COc1cc2nccc(Oc3ccc(NC(=O)Nc4ccc(F)cc4F)c(F)c3)c2cc1OC [listing 3 of 3 here],scaled lipid accumulation score,[1],1.22 (active)
CC(=O)N(O)[C@@H]1c2cc(C#N)ccc2OC(C)(C)[C@H]1O,scaled lipid accumulation score,[1],≤ 0 (inactive)
O=C(O)CCC/C=C\C[C@@H]1[C@@H](/C=C/C(F)(F)COc2ccccc2)[C@H](O)C[C@@H]1O [Tafluprost (free acid)],scaled lipid accumulation score,[6],0.007 (inactive)
CCCCC[C@H](O)/C=C/[C@@H]1[C@@H](C/C=C\CCCCN(C)C)[C@@H](O)C[C@H]1O [Prostaglandin F2.alpha. dimethyl amine],scaled lipid accumulation score,[6],≤ 0 (inactive)
CCCCCCCCCCCCCCCCCCOCC(COP(=O)([O-])OCC[N+](C)(C)C)OC (configuration not stated),scaled lipid accumulation score,[1],≤ -0.024 (inactive)
O=C(O)CCC/C=C\C[C@@H]1[C@@H](/C=C/C(=O)CCc2ccccc2)[C@H](O)C[C@@H]1O [15-keto-17-phenyl trinor Prostaglandin F2.alpha.],scaled lipid accumulation score,[6],≤ 0 (inactive)
CCCCC[C@H](O)/C=C/[C@@H]1[C@@H](C/C=C\CCCC(=O)OCC(O)CO)[C@@H](O)C[C@H]1O (stereo partly drawn) [Prostaglandin F2.alpha.-1-glyceryl ester],scaled lipid accumulation score,[6],≤ 0 (inactive)
CCCCCCCC(=O)CC[C@@H]1[C@@H](C/C=C\CCCC(=O)OC(C)C)[C@@H](O)C[C@H]1O [Unoprostone isopropyl ester],scaled lipid accumulation score,[6],≤ 0 (inactive)
CN1CCN(Cc2ccc(-c3cnc4[nH]cc(-c5ccc6[nH]ccc6c5)c4c3)cc2)CC1 [listing 1 of 2 here],scaled lipid accumulation score,[2],≤ -0.001 (inactive)
same,scaled lipid accumulation score,[3],0.001 (inactive)
same,scaled lipid accumulation score,[1],0.422 (inactive)
CN1CCN(Cc2ccc(-c3cnc4[nH]cc(-c5ccc6[nH]ccc6c5)c4c3)cc2)CC1 [listing 2 of 2 here],scaled lipid accumulation score,[4],1.3 (active)
O=C(O)c1ccc(-c2c[nH]c3ncc(-c4ccccc4)cc23)cc1C1CCCC1,scaled lipid accumulation score,[5],≤ -0.009 (inactive)
same,scaled lipid accumulation score,[1],0.079 (inactive) and ≤ -0.001 (inactive)
NC[C@H]1O[C@@H](n2cnc3c(N)ncnc32)[C@H](O)[C@@H]1O [5'-Amino-5'-deoxyadenosine p-toluenesulfonate salt],scaled lipid accumulation score,[1],≤ 0 (inactive)
CCN(CC)CCOc1ccc2c(c1)C(=O)c1cc(OCCN(CC)CC)ccc1-2 [Tilorone] [listing 1 of 2 here],scaled lipid accumulation score,library stock concentration: 4.9 mM,0.006 (inactive)
CCCOc1cc(N)ccc1C(=O)OCCN(CC)CC [Propoxycaine hydrochloride],scaled lipid accumulation score,,≤ 0 (inactive)
CCN(CC)CCOc1ccc2c(c1)C(=O)c1cc(OCCN(CC)CC)ccc1-2 [Tilorone] [listing 2 of 2 here],scaled lipid accumulation score,[1],0.879 (active)
FC(F)(F)COCC(F)(F)F [Flurothyl],scaled lipid accumulation score,library stock concentration: 11 mM,≤ -0.001 (inactive)
OCCC#Cc1nc(-c2ccc(F)cc2)c(-c2ccncc2)n1CCCc1ccccc1,scaled lipid accumulation score,[3],≤ -0.005 (inactive)
same,scaled lipid accumulation score,[4],≤ -0.005 (inactive)
same,scaled lipid accumulation score,[1],0.668 (inactive)
Nc1ncnc2c1ncn2C1CCCO1 (configuration not stated),scaled lipid accumulation score,[1],≤ 0 (inactive) and ≤ -0.006 (inactive)
same,scaled lipid accumulation score,library stock concentration: 24.4 mM,≤ -0.005 (inactive)
O=C(O)C=C1CCCc2ccccc2C1O (configuration not stated),scaled lipid accumulation score,[1],0.122 (inactive) and 0.034 (inactive)
CC(=O)c1ccc2c(c1)N(CCCN1CCC(CCO)CC1)c1ccccc1S2 [Piperacetazine],scaled lipid accumulation score,,0.427 (inactive)
CSc1ccccc1N1CCN(CCCCCC(=O)NC2CCCc3ccccc32)CC1.Cl (configuration not stated),scaled lipid accumulation score,[1],1.06 (active)
COc1ccccc1N1CCN(CCCCN2C(=O)c3ccccc3C2=O)CC1 [NAN-190 hydrobromide],scaled lipid accumulation score,[1],0.324 (inactive) and 0.002 (inactive)
Cl.O=C(CCCCCN1CCN(c2ccccc2-c2ccccc2)CC1)NC1CCCc2ccccc21 (configuration not stated) [LP 12 hydrochloride hydrate],scaled lipid accumulation score,[1],0.898 (active)
CC(=O)c1ccc2c(c1)N(CCCN1CCN(CCO)CC1)c1ccccc1S2,scaled lipid accumulation score,[1],0.638 (inactive)
CC(=O)Nc1cccc2c1c(Sc1ccc(Cl)cc1)c(C)n2CC(=O)O,scaled lipid accumulation score,[5],≤ -0.009 (inactive)
same,scaled lipid accumulation score,[1],0.195 (inactive)
CC[n+]1c(/C=C/N(C)c2ccccc2)n(-c2ccccc2)c2ccc(-c3nc4ccccc4s3)cc21 [Akt Inhibitor IV],scaled lipid accumulation score,[5],≤ 0 (inactive)
CCCCCCCCCCCCCCCCCCCC(=O)NCCO [Arachidoyl Ethanolamide],scaled lipid accumulation score,[6],≤ 0 (inactive)
COc1cc(/C=C/C(=O)N2CCCCCCC2)cc(OC)c1OC,scaled lipid accumulation score,[1],≤ 0 (inactive)
C[C@H]1O[C@@H](O[C@H]2[C@@H](O)C[C@H](O[C@H]3[C@@H](O)C[C@H](O[C@H]4CC[C@@]5(C)[C@H](CC[C@@H]6[C@@H]5C[C@@H](O)[C@]5(C)[C@@H](C7=CC(=O)OC7)CC[C@]65O)C4)O[C@@H]3C)O[C@@H]2C)C[C@H](O)[C@@H]1O,scaled lipid accumulation score,[1],0.599 (inactive)
C[C@H]1O[C@@H](O[C@H]2[C@@H](O)C[C@H](O[C@H]3[C@@H](O)C[C@H](O[C@H]4CC[C@]5(C)C6C[C@@H](O)[C@]7(C)[C@@H](C8=CC(=O)OC8)CC[C@]7(O)C6CC[C@@H]5C4)O[C@@H]3C)O[C@@H]2C)C[C@H](O)[C@@H]1O (some centres not stated) [Digoxin],scaled lipid accumulation score,[7],0.937 (active)
C[C@H]1O[C@@H](O[C@H]2[C@@H](O)C[C@H](O[C@H]3[C@@H](O)C[C@H](O[C@H]4CC[C@]5(C)C6CC[C@]7(C)[C@@H](C8=CC(=O)OC8)CC[C@]7(O)C6CC[C@@H]5C4)O[C@@H]3C)O[C@@H]2C)C[C@H](O)[C@@H]1O (some centres not stated) [Digitoxin],scaled lipid accumulation score,[7],1.2 (active)
C[C@H]1O[C@@H](O[C@H]2[C@@H](O)C[C@H](O[C@H]3[C@@H](O)C[C@H](O[C@H]4CC[C@@]5(C)[C@H](CC[C@@H]6[C@@H]5C[C@@H](O)[C@]5(C)[C@@H](C7=CC(=O)OC7)CC[C@]65O)C4)O[C@@H]3C)O[C@@H]2C)C[C@H](O)[C@@H]1O [Digoxin],scaled lipid accumulation score,,1.03 (active)
same,scaled lipid accumulation score,[5],1.11 (active)
same,scaled lipid accumulation score,[1],0.888 (active) and 0.816 (inactive)
C[C@H]1O[C@@H](O[C@H]2[C@@H](O)C[C@H](O[C@H]3[C@@H](O)C[C@H](O[C@H]4CC[C@@]5(C)[C@H](CC[C@@H]6[C@@H]5CC[C@]5(C)[C@@H](C7=CC(=O)OC7)CC[C@]65O)C4)O[C@@H]3C)O[C@@H]2C)C[C@H](O)[C@@H]1O [Digitoxin],scaled lipid accumulation score,[1],0.545 (inactive)
